We go through 52 compounds from ChEMBL document CHEMBL3988442, “University of Dundee, Small-Polar-MMV Screening Library” (2021).

Screen size: about 38,000 compounds; about 1,200 (3.2%) showed an effect of 50% or more. The median lay at about -58%. The sample holds strong results, similar compounds and a random draw of the others, so the mix is not that of the screen.

The test system of this test is Plasmodium falciparum. Put plainly: Calibr Malaria Delayed Death Assay SOP. It is filed as functional, organism-based. Also on record: scale not given: in the data most compounds retested in dose-response had high values. The note with it: concentration 4.99e-06 (unit not given; other assays of the set use mol/L).
`Cc1ncc(CNC(C)(C)CO)c2cc(C(=O)c3ccc(Br)cc3)oc12`: the “Percent Effect” value is 36.54%.
The result for `O=C(N1CCN(CCO)CC1)C1(O)Cc2ccccc2C1` reads -7.059%; that for `CN(C)CCNC(=O)C1Cc2nc(-c3ccccc3)sc2N1CC1CC1.O=C(O)C(F)(F)F` (configuration not stated), 89.72%.
The result for `Cc1nnc(SC2CCc3ccccc3NC2=O)o1` (configuration not stated) reads -88.91%; that for `CC(=O)c1cc2c(=O)[nH]c(=O)n(C)c2nc1C`, -16.7%; that for `COc1cc(-c2cc(=O)[nH]cn2)cc(OC)c1OC`, -8.244%.
The result for `CC(CNC(=O)NCc1ccoc1)N1CCc2sccc2C1` (configuration not stated) reads -8.458%.
Regarding `O=C(CN1CCCC(Cn2cncn2)C1)NCCc1cccs1` (configuration not stated), the “Percent Effect” value is given as -76.44%.
The result for `CCOc1nn(CC)cc1-c1nnc(SCc2cccnc2)n1C` reads -73.46%.
The result for `CN1CCn2c(-c3ccccc3)cnc2C12CCN(CC1CC1)CC2.O=C(O)C(F)(F)F.O=C(O)C(F)(F)F.O=C(O)C(F)(F)F` reads 80.28%; that for `CCCOC1CCCN(c2nc(COC)nc3c2cnn3C)C1` (configuration not stated), -157.4%.
As for `CC1=NOC(C(=O)N(C)CCCn2nc(C)cc2C)C1` (configuration not stated), the figure is -92.45%; as for `CN1CCCN(c2ccc(F)cc2CNC(=O)c2ccsc2)CC1`, 59.32%.
On to `Cc1ccc(CN2CCC3(CCN(S(=O)(=O)c4ccccc4)C3)C2)o1` (configuration not stated), for which the “Percent Effect” value was 79.54%.
As for `CC(C)(O)CCc1cccc(C(=O)NCc2cnn3cccnc23)c1`, the figure is -126.6%; as for `O=C(C1CC1)N1CCC(c2nc(-c3ccccc3)n[nH]2)CC1`, -99.03%; as for `Cn1ncc2c1CCCC2NCc1ccc(OCc2cccnc2)cc1` (configuration not stated), 4.43%.
For `N#Cc1ccc(F)c(CNC(=O)NC(CO)c2ccccc2)c1` (configuration not stated), the “Percent Effect” value was -103.2%.
The result for `CCCN(Cc1ccccn1)Cc1ccccc1OC` reads -102.5%.
As for `CCN(CCO)Cc1ccc(Br)c2cccnc12`, the figure is 54.32%.
As for `c1cncc(N2CCOC3(CCCN(c4nncs4)C3)C2)c1` (configuration not stated), the figure is -13.46%; as for `CC1=C(c2ccc(C)cc2)S(=O)(=O)N=C1N1CCc2ccccc21`, -28.82%; as for `CO[C@H]1CC[C@H]2[C@H]1OCCN2C(=O)c1nn(C)c2ccccc12`, -87.32%.
As for `Cn1cc(CNC2CCCOc3c(Cl)cccc32)cn1` (configuration not stated), the “Percent Effect” value was 17.16%.
As for `COc1cc(OC)cc(-c2noc(C(N)CCSC)n2)c1` (configuration not stated), the figure is -32.31%; as for `Cc1nc(C)c2c(n1)CCN(Cc1nccn1C)CC2.O=C(O)C(F)(F)F`, -117.5%.
The result for `Cc1cc(N2CCC(NCCOc3ccccc3)CC2)nc(C)n1` reads 74.5%; that for `COc1cc(NC(=O)c2cc(Cl)ccc2F)c(C(=O)N(C)C)cc1OC`, -86.88%.
Turning to `CCN(CC)Cc1ccccc1NC(=O)N(C)Cc1ccc(OC)cc1`, the “Percent Effect” value is reported as 39.65%.
As for `O=C(NCc1ccccn1)[C@H]1COC[C@H]2CN(CC3CC3)C[C@H]21.O=C(O)C(F)(F)F.O=C(O)C(F)(F)F`, the figure is -42.42%; as for `O=C(CSc1nnc2n1N=CN(c1ccccc1)C2)c1ccccc1`, -130.4%; as for `CC(NCC1CCN(CCO)CC1)c1cccc(Cl)c1` (configuration not stated), 84.07%.
For `COCCn1ccc2c(C(=O)Nc3nc4c(s3)CCC4)cccc21`, the “Percent Effect” value is -233.3%.
As for `COCCCN(CCOC)C(=O)Nc1ccc(Br)cc1`, the figure is -39.78%; as for `CC(=O)NCCC(=O)NCC1(c2c(F)cccc2F)CCCC1`, -84.52%.
As for `Fc1ccc(CN2CCC3(CCN(Cc4nccs4)CC3)C2)cc1.O=C(O)C(F)(F)F.O=C(O)C(F)(F)F`, the figure is 56.57%.
Take `COc1ccc(S(=O)(=O)N2Cc3c(CN(C)C)nn(C)c3C2)cc1.O=C(O)C(F)(F)F`: the “Percent Effect” value worked out at 40.82%.
As for `CCNC(=O)C1CCN(c2cc(-c3ccccc3)nc3ccnn23)C1` (configuration not stated), the figure is -30.81%.
Take `CCN1CCC(N2C[C@@H](C(=O)O)[C@H](c3cccc(OC)c3)C2)CC1`: the “Percent Effect” value is on record as -103.5%.
Take `O=C(Cc1ccccn1)N1C[C@H]2CCC[C@@]2(COc2ccccn2)C1`: the “Percent Effect” value is given as -9.537%.
The result for `Cc1nc(CN2CCCC(NCc3cccc4ccccc34)C2)no1` (configuration not stated) reads 57.02%; that for `O=C(CCN1CCCC1c1cccc(F)c1)N1CCc2sccc2C1` (configuration not stated), 40.53%.
Regarding `Cc1nc2c(c(N3CCC(CCn4cccn4)CC3)n1)CCNCC2`, the “Percent Effect” value is listed as 39.53%.
The result for `Fc1cccc(C(NCc2ncc[nH]2)c2ccccc2)c1` (configuration not stated) reads 67.9%.
The result for `COCCCN1CCCN(C(C)C(=O)Nc2cccc(I)c2)CC1` (configuration not stated) reads 89.66%; that for `COC1CN(C(=O)NCC(N)=O)CCC(=O)N(C)c2ccccc21` (configuration not stated), -44.55%.
The result for `CCc1nc(CN(C)C(=O)c2ccc(OCCCOC)nc2)cs1` reads -70.62%; that for `Cc1cc(C)cc(CN2C[C@@H]3OCCN(CC(=O)N(C)C)[C@@H]3C2)c1.O=C(O)C(F)(F)F`, -102.5%; that for `CCc1nnc2n1CCN(C(=O)C1CCC(n3cccc3)CC1)C2` (configuration not stated), -12.54%.
As to `Cc1ccc(CCNC(=O)CC2COCCN2S(=O)(=O)N(C)C)o1` (configuration not stated), the “Percent Effect” value is reported as -12.87%.
On to `NC(=O)Cn1cnc2nc3n(c2c1=O)CCC3`, for which the “Percent Effect” value is recorded as -106.4%.
With `Cc1c(C(=O)NCCCC(N)=O)sc2ccc(F)cc12`, the “Percent Effect” value is -72.75%.
